Reference: paper PMC12864922, “TDP-43 directly inhibits mRNA accumulation in neurites through modulation of mRNA stability”
Whole data set: some 9,900 sequences, median “r (bound/input frequency ratio)” near 0.7, cut for the highest 2% near 6.5. Only a selection was taken, and the highest values are over-represented in it overall.

B1: ENSMUSG00000043670.201|Diras1 (ssRNA)
RNA: GGGAGUUCUACAGUCCGACGAUCGCUUCGAUAUCCGCAUGCUAUGAGUGGCUCCUGGGCCUGUGUCCCACCCAGAUGAGGGUGACUUAGAAUUCUGUGUUUAUGUGCCUGUGUGUGUGGAUGGGUGUGUGUCUGUCUUGGGAUGGGGUGUUCUUGCACCACUUUGUGUUCUUAGUGAGACCACAGUGUAAGUGGCCGUGUGUGUGUGUGGGGGGGGGCACCUAGACAUUGUGGUGUGUCUGUAUGGCUCUGUGUUUUCAGGGGUGGGUGACACAGGCCUGUCUGAUGAGCACCAGGUCUGUUCCUCUUGCGGUCGCACUAGUGUGGAAUUCUCGGGUGUCAAGG
B2: ENSMUSG00000043670.196|Diras1 (ssRNA)
RNA: GGGAGUUCUACAGUCCGACGAUCGCUUCGAUAUCCGCAUGCUAUGUGGUAUCUGCGAGACUGUCCAGGAGACUUGAGUGGCUCCUGGGCCUGUGUCCCACCCAGAUGAGGGUGACUUAGAAUUCUGUGUUUAUGUGCCUGUGUGUGUGGAUGGGUGUGUGUCUGUCUUGGGAUGGGGUGUUCUUGCACCACUUUGUGUUCUUAGUGAGACCACAGUGUAAGUGGCCGUGUGUGUGUGUGGGGGGGGGCACCUAGACAUUGUGGUGUGUCUGUAUGGCUCUGUGUUUUCAGGGGUGGGUGACACCUCUUGCGGUCGCACUAGUGUGGAAUUCUCGGGUGUCAAGG
B3: ENSMUSG00000043670.206|Diras1 (ssRNA)
RNA: GGGAGUUCUACAGUCCGACGAUCGCUUCGAUAUCCGCAUGCUAGAUGAGGGUGACUUAGAAUUCUGUGUUUAUGUGCCUGUGUGUGUGGAUGGGUGUGUGUCUGUCUUGGGAUGGGGUGUUCUUGCACCACUUUGUGUUCUUAGUGAGACCACAGUGUAAGUGGCCGUGUGUGUGUGUGGGGGGGGGCACCUAGACAUUGUGGUGUGUCUGUAUGGCUCUGUGUUUUCAGGGGUGGGUGACACAGGCCUGUCUGAUGAGCACCAGGUCUGUUCCAGGCUGUGGCAAGCUGGCUCCUGGCUCAGCUCUUGCGGUCGCACUAGUGUGGAAUUCUCGGGUGUCAAGG
B4: ENSMUSG00000043670.204|Diras1|34:38;48:57;63:70;103:107;136:148;172:177;180:184;189:193 (ssRNA)
RNA: GGGAGUUCUACAGUCCGACGAUCGCUUCGAUAUCCGCAUGCUAGUGUCCCACCCAGAUGAGGGUGACUUAGAAUUCACACAUUAUGUGCCACACACACACGAUGGCACACACACUGUCUUGGGAUGGGGUGUUCUUGCACCACUUACACAUCUUAGUGAGACCACAGUGUAAGUGGCCCACACACACACACGGGGGGGGCACCUAGACAUUGUGCACACACUCAUACGCUCACACAUUUCAGGGGUGGGUGACACAGGCCUGUCUGAUGAGCACCAGGUCUGUUCCAGGCUGUGGCAAGCUGGCUCUUGCGGUCGCACUAGUGUGGAAUUCUCGGGUGUCAAGG
B5: ENSMUSG00000043670.195|Diras1 (ssRNA)
RNA: GGGAGUUCUACAGUCCGACGAUCGCUUCGAUAUCCGCAUGCUAAGCCCCUGUGGUAUCUGCGAGACUGUCCAGGAGACUUGAGUGGCUCCUGGGCCUGUGUCCCACCCAGAUGAGGGUGACUUAGAAUUCUGUGUUUAUGUGCCUGUGUGUGUGGAUGGGUGUGUGUCUGUCUUGGGAUGGGGUGUUCUUGCACCACUUUGUGUUCUUAGUGAGACCACAGUGUAAGUGGCCGUGUGUGUGUGUGGGGGGGGGCACCUAGACAUUGUGGUGUGUCUGUAUGGCUCUGUGUUUUCAGGGGUGGGCUCUUGCGGUCGCACUAGUGUGGAAUUCUCGGGUGUCAAGG
B6: ENSMUSG00000043670.216|Diras1 (ssRNA)
RNA: GGGAGUUCUACAGUCCGACGAUCGCUUCGAUAUCCGCAUGCUAGUCUUGGGAUGGGGUGUUCUUGCACCACUUUGUGUUCUUAGUGAGACCACAGUGUAAGUGGCCGUGUGUGUGUGUGGGGGGGGGCACCUAGACAUUGUGGUGUGUCUGUAUGGCUCUGUGUUUUCAGGGGUGGGUGACACAGGCCUGUCUGAUGAGCACCAGGUCUGUUCCAGGCUGUGGCAAGCUGGCUCCUGGCUCAGAAGUGACAAAGCUGCAGUACAGAGGCCUCAGUGUGAGGUCAUCACCUCACAGUGGCUACACUCUUGCGGUCGCACUAGUGUGGAAUUCUCGGGUGUCAAGG
B7: ENSMUSG00000043670.197|Diras1 (ssRNA)
RNA: GGGAGUUCUACAGUCCGACGAUCGCUUCGAUAUCCGCAUGCUAAUCUGCGAGACUGUCCAGGAGACUUGAGUGGCUCCUGGGCCUGUGUCCCACCCAGAUGAGGGUGACUUAGAAUUCUGUGUUUAUGUGCCUGUGUGUGUGGAUGGGUGUGUGUCUGUCUUGGGAUGGGGUGUUCUUGCACCACUUUGUGUUCUUAGUGAGACCACAGUGUAAGUGGCCGUGUGUGUGUGUGGGGGGGGGCACCUAGACAUUGUGGUGUGUCUGUAUGGCUCUGUGUUUUCAGGGGUGGGUGACACAGGCCUCUCUUGCGGUCGCACUAGUGUGGAAUUCUCGGGUGUCAAGG
B8: ENSMUSG00000043670.213|Diras1 (ssRNA)
RNA: GGGAGUUCUACAGUCCGACGAUCGCUUCGAUAUCCGCAUGCUAGUGGAUGGGUGUGUGUCUGUCUUGGGAUGGGGUGUUCUUGCACCACUUUGUGUUCUUAGUGAGACCACAGUGUAAGUGGCCGUGUGUGUGUGUGGGGGGGGGCACCUAGACAUUGUGGUGUGUCUGUAUGGCUCUGUGUUUUCAGGGGUGGGUGACACAGGCCUGUCUGAUGAGCACCAGGUCUGUUCCAGGCUGUGGCAAGCUGGCUCCUGGCUCAGAAGUGACAAAGCUGCAGUACAGAGGCCUCAGUGUGAGGUCAUCUCUUGCGGUCGCACUAGUGUGGAAUUCUCGGGUGUCAAGG
B9: ENSMUSG00000043670.200|Diras1 (ssRNA)
RNA: GGGAGUUCUACAGUCCGACGAUCGCUUCGAUAUCCGCAUGCUAGAGACUUGAGUGGCUCCUGGGCCUGUGUCCCACCCAGAUGAGGGUGACUUAGAAUUCUGUGUUUAUGUGCCUGUGUGUGUGGAUGGGUGUGUGUCUGUCUUGGGAUGGGGUGUUCUUGCACCACUUUGUGUUCUUAGUGAGACCACAGUGUAAGUGGCCGUGUGUGUGUGUGGGGGGGGGCACCUAGACAUUGUGGUGUGUCUGUAUGGCUCUGUGUUUUCAGGGGUGGGUGACACAGGCCUGUCUGAUGAGCACCAGGUCUCUUGCGGUCGCACUAGUGUGGAAUUCUCGGGUGUCAAGG

These binders were tested against TDP-43 (Homo sapiens, UniProt Q13148 1-414) (assay: RNA Bind-n-Seq with designed 260-mer pool; 25 mM Tris-HCl, 150 mM KCl, 3 mM MgCl2, BSA (printed 500 mg/mL), 20 units/mL SUPERase IN; pH not stated; 500 nM RNA pool, 1 h, 4 C; TDP-43 5, 50, 500 nM; high values mean tight binding). Conditions: protein: recombinant; tags: SBP (GST cleaved off with PreScission; pGEX-GST-SBP).
TDP-43, sequence (Q13148 whole entry): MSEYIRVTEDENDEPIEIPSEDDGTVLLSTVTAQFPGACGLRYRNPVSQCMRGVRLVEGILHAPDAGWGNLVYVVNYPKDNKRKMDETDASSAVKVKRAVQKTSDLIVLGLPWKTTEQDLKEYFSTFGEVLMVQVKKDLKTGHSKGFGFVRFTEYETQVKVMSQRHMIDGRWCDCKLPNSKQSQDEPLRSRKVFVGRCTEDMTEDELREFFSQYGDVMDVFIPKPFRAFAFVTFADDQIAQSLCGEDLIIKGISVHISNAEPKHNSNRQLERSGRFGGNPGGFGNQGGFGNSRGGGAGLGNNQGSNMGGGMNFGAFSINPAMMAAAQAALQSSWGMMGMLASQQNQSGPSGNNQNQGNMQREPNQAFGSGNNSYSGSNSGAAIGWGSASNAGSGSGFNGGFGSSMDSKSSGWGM
Procedure, shortened: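 For each oligo, R gives binding as its mapped-read-normalized abundance after pulldown divided by its abundance in input. Bead-captured SBP-tagged TDP-43 (5, 50 or 500 nM) was incubated with 500 nM of an in vitro-transcribed 260-nt 3′ UTR oligo pool for 1 h at 4 °C in 25 mM Tris-HCl, 150 mM KCl, 3 mM MgCl2, BSA and SUPERase IN on streptavidin beads. Washed, biotin-eluted RNA was reverse transcribed, PCR-amplified and sequenced.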

Binder | binding signal
B1 | 4.7 R (bound/input frequency ratio)
B2 | 6.21 R (bound/input frequency ratio)
B3 | 6.69 R (bound/input frequency ratio)
B4 | 1.1 R (bound/input frequency ratio)
B5 | 5.71 R (bound/input frequency ratio)
B6 | 3.28 R (bound/input frequency ratio)
B7 | 7.91 R (bound/input frequency ratio)
B8 | 6.42 R (bound/input frequency ratio)
B9 | 11.3 R (bound/input frequency ratio)
